# Test results from the supplement of paper PMC11417369.
# ± gives the standard deviation of the averaged measurements. Over roughly 25,000 sequences, “ln(normalized median fluorescence intensity)” has its median near 8.9; the highest 2% begin near 10. Shown is part of a subset that was picked to be rich in the highest values.
# Tested on: PfAP2-LT AP2 domain (GST-tagged)
# Experiment: gcPBM binding intensity (ln(normalized median fluorescence intensity)); higher = stronger DNA binding
# How it was run: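 Probes on an Agilent 4 × 180k array were primer-extended, double-stranded and 36 bp long, taken from intergenic genomic regions, with negative controls added. GST-tagged P. falciparum DNA-binding domains from E. coli, about 25 μg on average, were applied to the array for 1 h in 1× PBS containing 1% milk, 0.2 mg/ml BSA, 0.5% salmon testes DNA and 0.03% Triton X-100. Binding intensity, obtained after Alexa488 anti-GST antibody detection and a 488 nm scan, is the highest Masliner-normalised natural-log median intensity across replicate spots of either probe orientation.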
row,Sequence,gcPBM binding intensity (ln)
1,TATAATAATCCACAAGCACACACACCCACATATATA [CACACA_site8343],9.91 ± 0.32
2,AGTAGTCTGGAGAAATGTACACAGTATCTGGTAGCT [XGTACX_site4871],8.86 ± 0.44
3,ATAAATAAATACTAGGCACACACACCGATATATATA [CACACA_site8649],9.76 ± 0.22
4,TAAATTATCTTTTTATGTACTTATTTTTATTATTTT [XGTACX_site3158],8.73 ± 0.55
5,TTTTGCAAATATTACTGTACACAATCTCATATAATT [XGTACX_site2584],8.81 ± 0.35
6,CATATAATTATTTTCACACATATAACTACATCTATA [CACACA_site5915],8.82 ± 0.43
7,GGAAACACAATATATACACACATATATATATATATA [CACACA_site235],10.1 ± 0.021
8,AAAATATATGAAAACAGTACATATAAAAATTAAAAA [XGTACX_site2594],8.75 ± 0.64
9,TATTTTTTTAATAACTGTACTTTTTTGTCAAATGGA [XGTACX_site4179],8.32 ± 0.49
10,TTTACATTAAATCACGCACACAAAAAAAAAAAAAAA [CACACA_site2418],8.94 ± 0.37
11,AAAATTTTGGAACGTGCACACATATGTAATATATAT [CACACA_site9004],9.32 ± 0.37
12,CATATACACGAACACACACACACACGCACAAAAAAA [CACACA_site6376],10.1 ± 0.24
13,ATTATTTTTTTTGAAGTGCAATATTATTTTTAATCA,8.46 ± 0.45
14,TTTAAACAAGGATCCACACACCCCAAAAAAAAAAGA [CACACA_site680],9.26 ± 0.4
15,AAAAAATCAAAACACACACACACACTAGAAAAAAAA [CACACA_site4909],10.1 ± 0.49
16,CTTGTCATTTTGCACACACACATGTATAGGTTATTA [CACACA_site7431],9.67 ± 0.16
17,TATAAGAAATAAAACCTGATTATAAACCTGTAACCA [CACACA_negctrl_site1302],8.63 ± 0.37
18,GATGAATAAATCAAAGCACACATACACCCACATATA [CACACA_site7986],9.67 ± 0.13
19,TAATTTTTTAGACACACACACATATAAATATAAATA [CACACA_site6195],9.37 ± 0.34
20,ATAAAAATATAATTGAGTACATATGAATAGTCCTAT [XGTACX_site6281],8.65 ± 0.42
21,ATAAAAGATTTATACATACACACATATTATATTCAC [CACACA_site3714],9.02 ± 0.42
22,ATAATGAAAAGGAACATACACACCCCATATAAATAT [CACACA_site3442],9.61 ± 0.12
23,AATAACCACAGACACACACACATATAAATATAAATA [CACACA_site7631],10 ± 0.46
24,TTATTTATAAATATTAATTTTTTTTTTTTTTTTTTT [XGTACX_negctrl_site105],8.01 ± 0.5
25,AATAATTGTTAAAGCTGTACAATACTTATATAAGAA [XGTACX_site5729],8.77 ± 0.45
26,CGCCCACAGATATATACACACATATATAAATAAATA [CACACA_site6877],9.04 ± 0.33

row,Sequence,gcPBM binding intensity (ln)
1,AAAAAAAAAAGACACACACACAAATACAAATACATA [CACACA_site6334],10 ± 0.28
2,AGCTCGGAAAAATTAGCATGCAAAAAAAAAAAAAAA [TGCATGCA_site658],8.59 ± 0.58
3,TGTGTATAAATATACACACACATATAAATATTTTAA [CACACA_site7005],9.09 ± 0.35
4,AACATTATAAGACACACACACACATATATATATATA [CACACA_site8259],10.3 ± 0.3
5,ATTCTATTATAATACACACCCAAATATTAAAAAGAT [CACACA_site2960],8.99 ± 0.4
6,TGCAACAAAATAAACACACACACACTAACACAAAAA [CACACA_site7567],9.98 ± 0.33
7,TAAATACAGACATACACACATACACCCACATATATA [CACACA_site547],9.76 ± 0.38
8,AATGAACTCACGAGCACACACACACCGATATATATA [CACACA_site4710],10.1 ± 0.35
9,TAAGTTTGTCAATCAACACACACCTATTTATTATAT [CACACA_site3919],9.11 ± 0.35
10,ATATATTTTGTTATGGTGCGTAAGAAATATATTCTT [GTGCAC_site9825],8.73 ± 0.43
11,CAAAACATTTTATCTACACACATATATAAATAAATA [CACACA_site3220],8.88 ± 0.38
12,TTTATTAATGGACACACACACACACCCAAAATAAAA [CACACA_site4294],10 ± 0.13
13,TTAACAAATAGACACACACACACACGCAAAAAAAAA [CACACA_site6387],10.3 ± 0.33
14,TTTTTTTTTGAAAAAAGTACTTAATTTTTAAGAAGA [XGTACX_site3591],7.83 ± 0.3
15,TACCATATTTCTTCAAGTACGCATTATGTTAAAAAG [XGTACX_site345],8.51 ± 0.38
16,AACATATATAAATACACACACATATATATATGAAAT [CACACA_site4312],9.51 ± 0.26
17,TACACAAGCAGACACACACACATATATATATATATA [CACACA_site1270],10.42 ± 0.071
18,TCCTGTTGAGAATGGCGTACATATAAATATTATATA [XGTACX_site1841],8.55 ± 0.42
19,AAAAGGAACAGACACACACACATATATAAATATGTA [CACACA_site7656],9.8 ± 0.42
20,GGAATATTAATAAGAGTGCATTTTGTATTCAATATG,8.66 ± 0.41
21,ATATTATATATGTATAGTACATATTATAAGAAAAAT [XGTACX_site3457],8.87 ± 0.65
22,AAAAAAAAAAGACACACACACAAAAAAAGATATATA [CACACA_site6645],9.9 ± 0.38
23,GTGTAATGCTTATCGGTGCATATATATATATATATA,10.13 ± 0.021
24,TTCAAAATAAAAAATTCACACACATATATATATATA [CACACA_site8653],9.44 ± 0.17
25,TTTATACATACATTCGTGCACATACGTATAACATAT,9.07 ± 0.37
26,CAAATACAGAAACACACACACATATACATATATATA [CACACA_site3498],9.77 ± 0.19

row,Sequence,gcPBM binding intensity (ln)
1,GATAAATCATATATAACACACATATGAATATTACAA [CACACA_site1321],8.98 ± 0.35
2,AATAAATTGAAACACACACACACATATATATATATA [CACACA_site848],10.17 ± 0.042
3,AAATAAATAAATAAATAAACAAATATGTATAAATGG [XGTACX_negctrl_site153],8.85 ± 0.51
4,ATACATACATACATACGTACATATGTATATATATAT [XGTACX_site8498],9.23 ± 0.14
5,CAAACATATTAATGTACACACACCCACCCACAAACA [CACACA_site2752],10.2 ± 0.29
6,TATTTGTAAATCGATACACACATATAGATTAATATA [CACACA_site6237],8.88 ± 0.35
7,TCATAGTATAGACACACACACACACGCATATAAATA [CACACA_site6915],9.92 ± 0.13
8,TTTATTATCTTATTCACACACATATATAAATATGTA [CACACA_site7369],9.06 ± 0.42
9,AAAACACCCAAACACACACACACATATATATATATA [CACACA_site9119],10.2 ± 0.35
10,AAAAAAAAAAAACACACACACACACCCATATACATA [CACACA_site2664],10.31 ± 0.085
11,AGAGATATAAGAAAAGCACACACACCCAAAAAAAAA [CACACA_site8917],9.96 ± 0.29
12,AAATAATTCAAAAAAACACACAAATTACAAAATAAA [CACACA_site269],8.92 ± 0.55
13,CATATAAATAGACACACACACACATATAAATAAATA [CACACA_site7156],10.1 ± 0.4
14,ATATATATTTTAATAACACACATATATTATATTATA [CACACA_site4387],8.7 ± 0.38
15,TCTAACATATAATATTCACACACATATATATATTAT [CACACA_site8236],9.21 ± 0.43
16,ACAAAAGGGGAATACACACACATATATAAATAAATA [CACACA_site7111],9.59 ± 0.6
17,TGAAAAAAGAAAAATACACACATATAATATAATATA [CACACA_site2255],9.02 ± 0.49
18,TTAATACCCGGACACACACACACAAAATAAAATACA [CACACA_site4296],9.85 ± 0.27
19,TGTCTTATTTATATTACACACTATATGAAAAAATAT [CACACA_site6807],8.6 ± 0.38
20,TTTTATTTTTAAGGATGTACTCAATTGTTTATATAC [XGTACX_site3965],8.85 ± 0.4
21,TACACATACAGACATACACACATACACATATACACA [CACACA_site6918],9.85 ± 0.23
22,AATTAAAAAAAATACACACACACATACCCATATATA [CACACA_site5767],9.85 ± 0.28
23,CGCGCACCCAGACACACACACACACCGATATATATA [CACACA_site8687],10.1 ± 0.48
24,TTTAAGCAAAAACACACACACATATATATATATATA [CACACA_site349],10.1 ± 0.16
25,TTTTCTAAATTAATAATACACACTTGCTAAAATCAT [CACACA_site3207],8.47 ± 0.46
26,AGCAAATACAAACACACACACACATATACATATATA [CACACA_site3497],10.1 ± 0.26

row,Sequence,gcPBM binding intensity (ln)
1,CTCCATATGAAACACACACACAAATGAAAAAAATAT [CACACA_site3018],9.82 ± 0.4
2,ATATATAAAATTATATGTACATATATAATATATATA [XGTACX_site529],8.77 ± 0.39
3,AAAAAAAATACATACACACACACACCCACATATATA [CACACA_site3561],10.13 ± 0.05
4,TATATACAGAAACACACACACACATATATATATATA [CACACA_site2247],10.15 ± 0.057
5,AAAAAATAAAACATATATAATATATAATATATATAT [GTGCAC_negctrl_site447],8.69 ± 0.4
6,TATAAAAATTAATATTGTACGTTTTATGAAAATAAA [XGTACX_site8237],8.21 ± 0.47
7,AAAATACAGAAACACACACACACACCCATATATATA [CACACA_site3559],10.31 ± 0.014
8,AAGAAGCATAAATGTACACACATATTTATATATTAA [CACACA_site1332],9.01 ± 0.43
9,ATGTACCTATTTCATACACACACACCCACAAACAAA [CACACA_site8232],9.66 ± 0.16
10,CAATCAAATGGACACACACACACCTAAACATAAAAG [CACACA_site5524],10 ± 0.3
11,TATAAAATTACATTTTGTCATTTATTTTTTCCCACT [TGCATGCA_negctrl_site110],8.54 ± 0.63
12,AACTTTGGCAAACACACACACACACCCACACCCACA [CACACA_site588],10.1 ± 0.42
13,AAAAAAAAAAAAAAAACACACATATATGTATATATA [CACACA_site3276],8.92 ± 0.35
14,TATACACATAGACACACACACATACACGCACATACA [CACACA_site6908],9.99 ± 0.17
15,TATTATTATTTTTTATGTACTAACGACAAAAATATT [XGTACX_site252],8.48 ± 0.4
16,ACATCAAGCGGACACACACACACACCGACAGACACA [CACACA_site4361],10.2 ± 0.33
17,GTAATATATACAAAATGTACAAAACAATAACATGAT [XGTACX_site8575],9.2 ± 0.52
18,AATTGTTCGATATATGCACACAGTTTTGTTATTTTT [CACACA_site1615],9.25 ± 0.34
19,TCTTTTTCTTGACGAGTGCAAAAATTGTGTTTGAAA,8.48 ± 0.35
20,ATATATATATATGTTAGTACTTATATTGAAATGGTA [XGTACX_site1406],9.05 ± 0.042
21,CACAGATATATACATACACACATATATACACATATA [CACACA_site6323],9.39 ± 0.32
22,AAAAAGAAATATTTATGTACATAATAATAATATTTT [XGTACX_site4693],8.63 ± 0.44
23,TATTAATCCTTTTGCTTGGAAACATTCAAAAGGAAG [CACACA_negctrl_site1129],8.18 ± 0.41
